# Active and inactive are the calls of the source. How the source made its calls: active means hit-call score of the fitted dose curve at least 0.9, where 1 is the maximum; inactive means score below 0.9.
# Experiment: ATG_AP_1_CIS: Attagene CIS-FACTORIAL HepG2 Assay for human Activator Protein 1 (AP-1) (AID 2282931)
# Details: HepG2 Attagene cis-factorial AP-1 reporter mRNA; actives raise or lower the signal
# Method: ATG_CIS is a cell-based, multiplexed-readout assay that uses HepG2, a human liver cell line, with measurements taken at 24 hours after chemical dosing in a 24-well plate.ATG_AP_1_CIS is one of 52 assay component(s) measured or calculated from the ATG_CIS assay. It is designed to make measurements of mRNA induction, a form of inducible reporter, as detected with fluorescence intensity signals by Reverse transcription polymerase chain reaction (RT-PCR) and Capillary electrophoresis technology.Data from the assay component ATG_AP_1_CIS was analyzed into 1 assay endpoint. This assay endpoint, ATG_AP_1_CIS, was analyzed with bidirectional fitting relative to DMSO as the negative control and baseline of activity. Using a type of inducible reporter, measures of mRNA for gain or loss-of-signal activity can be used to understand the reporter gene at the transcription factor-level as they relate to the gene FOS and JUN. Furthermore, this assay endpoint can be referred to as a primary readout, because this assay has produced multiple assay endpoints where this one serves a reporter gene function. To generalize the intended target to other relatable targets, this assay endpoint is annotated to the dna binding intended target family, where the subfamily is basic leucine zipper.
# Human liver HepG2 cells are transiently transfected with multiple reporter transcription units (MRTUs) in 6-well plates using FuGene 6 reagent (Roche; 3 ml FuGene/1 mg DNA). The MRTU constructs are regulated by a cis-regulating element (promoter). […] A major difference between the CIS and TRANS system is that in CIS activities of endogenous TFs are measured, whereas the TRANS assay evaluates changes in activities of exogenous, chimeric NR-Gal4 proteins. […] At the end of 24 hour incubation, total RNA was isolated using TriZol reagent (Invitrogen). The isolated RNA is then reverse-transcribed using oligo(dT) primer and Mo-MLV reverse transcriptase (Invitrogen) with DNAse I (Ambion) treatment for 30 min. The one-tenth of the produced cDNA was amplified by PCR using Taq DNA polymerase (Invitrogen) and two reporter sequence-specific primers. The PCR products were fluorescently labeled by primer extension with 6-arboxyfluorescein (6-FAM) 5'-labeled reporter sequence-specific primer (2 min at 95 C, 20 s at 68 C and 10 min at 72 C) and these products were digested with 5U of HpaI (New England Biolabs) for 2h at 37 C. The fragments were purified using Qiaquick PCR columns (Qiagen), analyzed on an ABI 3130xL genetic analyzer (Applied Biosystems) with peak positions identified by using a set of X-rhodamine (ROX)-labeled MapMarker1000 molecular weight standards (BioVentures). The raw capillary electrophoresis data was processed using Attagraph software (Attagene).
SMILES,outcome,AC50
CCCCOC(=O)C(C)CC (stereo not given),inactive,
COC(OC)(C(=O)c1ccccc1)c1ccccc1,inactive,
CCOC(=O)/C=C\C(=O)OCC,,50.5 µM (active)
C=CC(=O)NC(C)(C)C,inactive,
CC(C)(O)Cc1ccccc1,inactive,
C=Cc1ccc(OC(C)=O)cc1,inactive,
O=C(Oc1ccccc1)c1ccccc1O,inactive,
COC(Cc1ccccc1)OC,inactive,
Cc1c(O)cccc1O,inactive,
CCCCCOC(=O)CCCCC,inactive,
C=CC(=O)NCOCCCC,inactive,
CC(c1cc(C(C)(C)C)cc(C(C)(C)C)c1O)c1cc(C(C)(C)C)cc(C(C)(C)C)c1O,inactive,
CCOC(=O)OC(=O)OCC,inactive,
C[Si]1(C)O[Si](C)(C)O[Si](C)(C)O[Si](C)(C)O[Si](C)(C)O1,inactive,
C=CC(C)(O)CC/C=C(\C)CC (stereo not given),inactive,
Cc1c(Cl)cccc1Cl,inactive,
CC(C)(C)C1CCC(=O)CC1,inactive,
CC=C(C)C(C)=O,inactive,
CC(C)C(=O)OCCOc1ccccc1,inactive,
Cn1cccc1,,26.4 µM (active)

SMILES,outcome,AC50
CC(C)(C)N,inactive,
CCCCCCCOC(=O)c1ccc(O)cc1,inactive,
CC(C)c1ccc2ncccc2c1,inactive,
O=C1CCCCC1C1CCCCC1 (stereo not given),inactive,
O=c1c(O)c(-c2ccc(O)cc2O)oc2cc(O)cc(O)c12,inactive,
O=C1CCCCCCCCCCCN1,inactive,
CC(C=O)c1ccccc1 (stereo not given),inactive,
C1CNCCN1,inactive,
O=C(OCCc1ccccc1)c1ccccc1,inactive,
C=C1C[C@H]2[C@@H]3C=C(C)C4=CC(=O)CC[C@]4(C)[C@H]3CC[C@]2(C)[C@@]1(OC(C)=O)C(C)=O,,63 µM (active)
COC(=O)CC(C)CCC=C(C)C (stereo not given),inactive,
CC(=O)c1ccccc1O,inactive,
C=CC(=O)OCCCCCCCC(C)C,inactive,
N#Cc1ccc(C2CCCc3cncn32)cc1 (stereo not given),inactive,
CN(C)c1ccc2nc3ccc(=[N+](C)C)cc-3sc2c1,,19.8 µM (active)
CCCCCCOc1ccc(N)cc1,inactive,
O=C(O)C(F)(F)C(F)(F)C(F)(F)C(F)(F)C(=O)O,inactive,
CCCCCC1=CCCC1=O,inactive,
O=C(Cl)c1c(Cl)c(Cl)c(C(=O)Cl)c(Cl)c1Cl,inactive,
CCCCOC(=O)CCC(C)=O,inactive,
